This note sets out measurements from PubChem BioAssay (NCATS).

Results filed as inconclusive are left out. Activity calls are given as the source filed them. Unless noted, calls follow the shape of the dose curve; as a rule, active = well fitted curve in the direction sought with a large enough effect; inconclusive = small, poorly fitted or top-dose-only effect, or another doubt; inactive = no such curve, though single readings can be large; an effect the other way counts as inactive or inconclusive.

Experiment [1] has as its target Cytochrome P450 3A4 (Homo sapiens) (UniProt P08684). Put plainly: qHTS Assay for Inhibitors and Substrates of Cytochrome P450 3A4 (AID 884). Also: nearly all actives have a fitted effect of over 50% in size. Also: potency is read from the fitted curve at half-maximal effect. As to activity change, negative = inhibition: % is scaled to controls: 0 for no effect and ±100 for the full control effect. The procedure, abridged:
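20 nM human CYP3A4 with 25 uM Luciferin-PPXE (at KM) in 200 mM KPO4, preincubated 10 min with compound; NADPH regeneration started a 60 min RT reaction. Luciferin detected by luminescence, normalized to 57 uM ketoconazole as full inhibition.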
(Quantitative high-throughput screening tests each substance at several concentrations.)

The nature of experiment [2]: Confirmation and Secondary Assay for Modulators of Hemoglobin Beta Chain Splicing at IVS2 654 locus (AID 910).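 Also: per-well total GFP intensity by laser scanning cytometry after 2-day treatment; % of control where 0% means no effect.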 The procedure, abridged:
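HeLa cells stably carrying EGFP interrupted by mutant beta-globin IVS2-654 intron (CMV-driven) were treated with compound for 2 days at 37C; corrected splicing was scored as total peak GFP intensity per well (488 nm excitation, 500-520 nm emission).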

A short description of experiment [3]: Confirmation and Secondary Assay for Modulators of Hemoglobin Beta Chain Splicing at IVS2 705 locus (AID 930).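 Also: HeLa cells stably expressing the EGFP-705 splicing reporter; GFP fluorescence per well restored by corrected splicing of the IVS2-705 intron in EGFP; % of control where 0% means no effect.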 The procedure, abridged: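 Per-well GFP, captured at 1 x 8 µm resolution with 488 nm excitation, served as the read-out for HeLa EGFP-705 cells incubated 2 days with test compound versus DMSO.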
The nature of experiment [4]: qHTS Assay for Lipid Storage Modulators (AID 1519; calls by dose curve; as to activity change, negative = inhibition: % is scaled to controls: 0 for no effect and ±100 for the full control effect). As to conditions: Drosophila S3 cells, BODIPY lipid droplet/cell ratio, laser cytometry, cells loaded with oleic acid; for activity change, negative = inhibition: at 57.5 µM (top of the series). The method, boiled down:
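Cells seeded at 5,000 per well were treated with compounds over a concentration series and loaded with oleic acid (400 uM, as added). Lipid droplet fluorescence (488 nm excitation, 500-530 nm channel) was read by laser-scanning cytometry and normalized to 20 uM Triacsin C.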

For experiment [5], the target named is Cytochrome P450 3A4 (Homo sapiens) (UniProt P08684). Briefly: qHTS Assay for Activators of Cytochrome P450 3A4 (AID 885). Also: nearly all actives have a fitted effect of over 65% in size. The procedure, abridged: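 20nM CYP3A4 + 25uM Luciferin-PPXE (=KM), 200mM KPO4; cpd 10 min RT; NADPH regen, 60 min RT; stop w/ detection buffer, 20 min; luminescence. Normalized to 57 uM ketoconazole.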
Sequence of Cytochrome P450 3A4 (Homo sapiens) (P08684 whole entry, looked up): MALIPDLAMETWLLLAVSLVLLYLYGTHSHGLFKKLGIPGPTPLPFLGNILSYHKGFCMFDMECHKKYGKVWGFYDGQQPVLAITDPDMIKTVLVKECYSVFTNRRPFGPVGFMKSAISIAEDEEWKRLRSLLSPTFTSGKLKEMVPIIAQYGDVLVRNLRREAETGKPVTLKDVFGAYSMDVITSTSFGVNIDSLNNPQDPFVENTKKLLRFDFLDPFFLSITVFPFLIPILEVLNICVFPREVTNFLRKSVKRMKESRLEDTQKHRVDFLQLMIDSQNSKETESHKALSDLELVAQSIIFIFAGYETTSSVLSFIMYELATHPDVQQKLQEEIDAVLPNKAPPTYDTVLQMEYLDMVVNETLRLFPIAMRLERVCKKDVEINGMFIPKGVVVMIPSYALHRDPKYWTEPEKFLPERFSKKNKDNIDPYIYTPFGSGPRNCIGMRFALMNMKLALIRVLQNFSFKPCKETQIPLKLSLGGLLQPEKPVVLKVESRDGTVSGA
Setting [6] is: measured here: cell count channel max response.
The mark [7] stands for this setting: measured here: lipid channel max response.

Take `CCCCCCCCCCCCCCC(C(=O)OC)C(O)(CC(=O)OC)C(=O)OC` (stereo not drawn): the Potency entry in experiment [1], in experiment [2] and in experiment [3] was “inactive” in each case. Further, in experiment [4], the activity change, negative = inhibition is -24% (inactive). Besides, the max response in experiment [4] (setting [6]) is -1.14%; in experiment [4] (setting [7]) it was -26.9%.
On to `CC(C)C1=CC2=CC[C@@H]3[C@](C)(CO)CCC[C@]3(C)C2CC1` (stereo partly drawn), for which the Potency result in experiment [1], in experiment [2] and in experiment [3] was “inactive” each time. In addition, the activity change, negative = inhibition in experiment [4] is 1.89% (inactive). Also, the max response in experiment [4] (setting [6]) amounted to 10.4%; in experiment [4] (setting [7]), 14.9%.
Take `COc1ccc(-c2oc3ccccc3c(=O)c2O)cc1OC`: the Potency in experiment [1] was 20 µM (active). For the same molecule, the Potency entry in experiment [2] and in experiment [3] was “inactive” each time. Moreover, the activity change, negative = inhibition in experiment [4] was 7.98% (inactive). In addition, the max response in experiment [4] (setting [6]) is 6.61%; in experiment [4] (setting [7]), 24.2%.
As for `CC1=CC(=O)C2C(C)(C)CCC[C@@]2(C)[C@@]1(O)CCc1ccoc1` (stereo partly drawn), in experiment [1], the Potency is 15.8 µM (active). Further, the Potency entry in experiment [2] and in experiment [3] was “inactive” throughout. For the same molecule, the activity change, negative = inhibition in experiment [4] was -1.73% (inactive). For the same molecule, the max response in experiment [4] (setting [6]) was 10.7%; in experiment [4] (setting [7]), 10.8%.
`CC(C)CCCC(C)C1CCC2C3CC=C4CC(=O)CC[C@@]4(C)C3CC[C@@]12C` (stereo partly drawn): the Potency result in experiment [1], in experiment [2] and in experiment [3] was “inactive” in each case. Moreover, in experiment [4], the activity change, negative = inhibition was 3.79% (inactive). The values for the max response in experiment [4] (setting [6]) and in experiment [4] (setting [7]) were 3.76% and 6.47%, respectively.
Consider `CC(C)CCCC(C)C1CCC2C3=CC[C@@H]4CC(O)CC[C@@]4(C)C3CC[C@]21C` (stereo partly drawn), for which the Potency result in experiment [1], in experiment [2] and in experiment [3] was “inactive” each time. In experiment [4], the activity change, negative = inhibition was -3.72% (inactive). In addition, the max response in experiment [4] (setting [6]) was found to be 6.46%; in experiment [4] (setting [7]), 4.39%.
For `CC(=O)OC1CC[C@]2(C)C(CC(OC(C)=O)[C@]3(C)C2CC[C@@]2(C)C(c4ccoc4)OC(=O)C4O[C@]432)C1(C)C` (stereo partly drawn), the Potency result in experiment [1], in experiment [2] and in experiment [3] was “inactive” throughout. The activity change, negative = inhibition in experiment [4] was 15.1% (inactive). In addition, the max response in experiment [4] (setting [6]) worked out at 12.6%; in experiment [4] (setting [7]), 25.6%.
On to `COc1ccc2c(c1)CCC1C2CC[C@@]2(C)C(O)CCC12` (stereo partly drawn), for which the Potency result in experiment [1], in experiment [2] and in experiment [3] was “inactive” throughout. Further, the activity change, negative = inhibition in experiment [4] is 6.39% (inactive). Besides, the results for the max response in experiment [4] (setting [6]) and in experiment [4] (setting [7]) were 9.55% and 16.1%, respectively.
For the molecule `CC1=C(C(=O)O)N2C(=O)C(NC(=O)C(N)C3=CCC=CC3)C2SC1` (stereo not drawn), the Potency entry in experiment [1], in experiment [2] and in experiment [3] was “inactive” throughout. Further, the activity change, negative = inhibition in experiment [4] is 10.8% (inactive). The max response in experiment [4] (setting [6]) was 14%; in experiment [4] (setting [7]) it was 29.2%.
With `COC(=O)/C=C/C(C)=C/C=C/C(C)=C/C=C/C=C(C)/C=C/C=C(C)/C=C/C(=O)O`, the Potency result in experiment [1], in experiment [2] and in experiment [3] was “inactive” throughout. In addition, in experiment [4], the activity change, negative = inhibition is 5.02% (inactive). The max response in experiment [4] (setting [6]) turned out to be 17.2%; in experiment [4] (setting [7]) it was 24.2%.
In the case of `CC(=O)OCC(=O)[C@@]1(O)CCC2C3CC(C)C4=CC(=O)C=CC4(C)C3C(O)CC21C` (stereo partly drawn), the Potency result in experiment [5], in experiment [2] and in experiment [3] was “inactive” in each case. Besides, in experiment [4], the activity change, negative = inhibition is 2.16% (inactive). The max response is -9.81% in experiment [4] (setting [6]) and -3.93% in experiment [4] (setting [7]).
As to `O=c1[nH]c(=O)n(C2CC(O)C(CO)O2)cc1F` (stereo not drawn), the Potency entry in experiment [1], in experiment [2] and in experiment [3] was “inactive” each time. Moreover, the activity change, negative = inhibition in experiment [4] was 3.4% (inactive). Moreover, the max response is 3.49% in experiment [4] (setting [6]) and 8.27% in experiment [4] (setting [7]).
As to `CC(C)C1=CC2=CCC3[C@@](C)(CCC[C@@]3(C)C(=O)O)C2CC1` (stereo partly drawn), the Potency result in experiment [5], in experiment [2] and in experiment [3] was “inactive” each time. In addition, the activity change, negative = inhibition in experiment [4] was 4.85% (inactive). In addition, the max response in experiment [4] (setting [6]) turned out to be 5.3%; in experiment [4] (setting [7]) it was 10.4%.
For `CC(=O)OC1CC2C(C)(C)C(=O)C3OC3[C@]2(C)C2CC[C@@]3(C)C(c4ccoc4)OC(=O)C4OC43[C@]12C` (stereo partly drawn), the Potency result in experiment [1] and in experiment [3] was “inactive” in each case. Also, in experiment [4], the activity change, negative = inhibition was -0.845% (inactive). The max response was -15.4% in experiment [4] (setting [6]) and -5.43% in experiment [4] (setting [7]).
